Results from PubChem BioAssay (NCI).
This is part of a sample that, as a whole, favours compounds with a hit. Of some 79,000 tested, about 15% had one in any assay. Active and inactive are the calls of the source. Cut-off read from the data, not from the text of the source: active = growth inhibition above about 70%; inactive = the rest.

Columns and labels:
[1] = NCI Yeast Anticancer Drug Screen. Data for the wt1 strain (AID 149);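 note: 0% = growth of vehicle-treated wt1 cultures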; conditions: S. cerevisiae wt1 strain (SPY 50644) growth inhibition, hits give high values
How it was run: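 Yeast wt1 strain exposed to compounds; growth inhibition measured relative to vehicle-treated controls.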

[2] = NCI Yeast Anticancer Drug Screen. Data for the rad50EPP+ strain (AID 151);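 note: 0% = growth of vehicle-treated control cultures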; conditions: S. cerevisiae rad50 mutant strain, hits give high values
How it was run: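 Genetically defined yeast (rad50EPP+, DNA damage repair alteration) is grown with compound, and inhibition of growth is expressed relative to vehicle-treated controls.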

[3] = NCI Yeast Anticancer Drug Screen. Data for the mgt1 strain (AID 153); conditions: S. cerevisiae mgt1 mutant growth inhibition, hits give high values
How it was run: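 In the mgt1 strain, test compounds were added and growth inhibition was determined relative to vehicle-treated controls.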

[4] = NCI Yeast Anticancer Drug Screen. Data for the rad50 strain (AID 155);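 note: 0% = growth of vehicle-only cultures of the same strain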; conditions: S. cerevisiae rad50 strain growth inhibition, hits give high values
How it was run: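 Yeast carrying a defined DNA repair defect were exposed to test compounds, and growth was compared with vehicle-treated controls to give percent inhibition.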

[5] = NCI Yeast Anticancer Drug Screen. Data for the mec2-1 strain (AID 157); conditions: S. cerevisiae mec2-1 strain, hits give high values
How it was run: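 Each compound was tested on mec2-1 yeast, a strain altered in DNA damage repair or cell cycle control. Growth inhibition is reported relative to vehicle.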

[6] = NCI Yeast Anticancer Drug Screen. Data for the rad14 strain (AID 159);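 note: 0% = growth of vehicle-treated control cultures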; conditions: S. cerevisiae rad14 strain growth inhibition, hits give high values
How it was run: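 Yeast cells carrying a defined DNA-repair defect were exposed to compounds, and growth inhibition was calculated relative to vehicle-treated control cultures.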

[7] = NCI Yeast Anticancer Drug Screen. Data for the sgs1 mgt1 strain (AID 161);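 note: 0% = growth of cultures given vehicle only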; conditions: S. cerevisiae sgs1 mgt1 strain, hits give high values
How it was run: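 Test agents were incubated with a DNA-repair-mutant yeast strain. Growth was then read and compared against vehicle-treated controls.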

[8] = NCI Yeast Anticancer Drug Screen. Data for the CLN2oe strain (AID 163);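 note: 0% = growth of vehicle-only control cultures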; conditions: S. cerevisiae CLN2oe strain, hits give high values
How it was run: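 First, the altered yeast strain was treated with each compound; second, its growth was measured; finally, inhibition was derived by comparison with vehicle controls.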

[9] = NCI Yeast Anticancer Drug Screen. Data for the cln2 rad14 strain (AID 165);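 note: 0% = growth equal to vehicle treated cultures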; conditions: S. cerevisiae cln2 rad14 strain, hits give high values
How it was run: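 Test compounds were added to cln2 rad14 yeast cultures; inhibition of growth was then determined by comparison with vehicle treatment.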

[10] = NCI Yeast Anticancer Drug Screen. Data for the bub3 strain (AID 167); conditions: S. cerevisiae bub3 mutant strain, hits give high values
How it was run: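 Compounds were applied to a genetically altered yeast strain carrying a cell-cycle control defect. Growth inhibition was scored against vehicle-treated controls.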

[11] = NCI Yeast Anticancer Drug Screen. Data for the wt2 strain (AID 169);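 note: 0% = growth of vehicle-treated yeast cultures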; conditions: S. cerevisiae wt2 strain growth inhibition, hits give high values
How it was run: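 The panel's yeast strains carry defined changes in DNA repair or cell cycle genes. Each strain is grown with compound, and growth loss is scored relative to vehicle.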

[12] = NCI Yeast Anticancer Drug Screen. Data for the mlh1 strain (AID 171);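 note: 0% = growth of vehicle-treated control cultures of the same strain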; conditions: S. cerevisiae mlh1 strain growth inhibition, hits give high values
How it was run: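 Inhibition values reflect reduced yeast growth in the presence of compound, referenced to vehicle controls, using a strain chosen for its alteration in DNA repair or cell cycle control.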

[13] = NCI Yeast Anticancer Drug Screen. Data for the sgs1 strain (AID 173);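 note: 0% = growth of vehicle-only control cultures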; conditions: S. cerevisiae sgs1 mutant, hits give high values
How it was run: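 Vehicle-treated cultures served as reference for growth inhibition of a yeast strain altered in DNA damage repair or cell cycle control after compound exposure.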

[14] = NCI Yeast Anticancer Drug Screen. Data for the mlh1 rad18 strain (AID 175); conditions: S. cerevisiae mlh1 rad18 strain growth inhibition, hits give high values
How it was run: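 Inhibition values reflect reduced growth of mutant yeast versus vehicle-treated controls following compound exposure; the mutations affect DNA damage repair.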

[15] = NCI Yeast Anticancer Drug Screen. Data for the rad18 strain (AID 177); conditions: S. cerevisiae rad18 mutant growth inhibition, hits give high values
How it was run: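 Steps: expose repair-mutant yeast to compound; measure growth; express as inhibition relative to vehicle control.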

[16] = NCI Yeast Anticancer Drug Screen. Data for the rad52 strain (AID 147);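 note: 0% = growth of vehicle-treated control cultures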; conditions: S. cerevisiae rad52 mutant growth inhibition, hits give high values
How it was run: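 Inhibition of yeast growth, referenced to vehicle controls, was the measured output for a strain with defective DNA damage repair.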

[17] = at 5.0 µM (retest, dose inferred, filed as 0.5)
[18] = at 50.0 µM (retest, dose inferred, filed as 5.0)

Measured: growth inhibition

CN(C)c1ccc(/C=C/c2ccnc3ccc4ccccc4c23)cc1
inactive: [1]; at 1.2 µM -6% | [1]; at 3.7 µM -9% | [1]; at 11.0 µM -6% | [1]; at 33.0 µM 34% | [1]; at 100.0 µM 48% | [2]; at 1.2 µM 2% | [2]; at 3.7 µM 8% | [2]; at 11.0 µM 15% | [2]; at 33.0 µM 4% | [2]; at 100.0 µM -14% | [3]; at 1.2 µM -3% | [3]; at 3.7 µM -2% | [3]; at 11.0 µM 45% | [3]; at 33.0 µM 69% | [3]; at 100.0 µM 58% | [4]; at 1.2 µM -7% | [4]; at 3.7 µM 3% | [4]; [17] 9% | [4]; at 11.0 µM 30% | [4]; at 33.0 µM 67% | [4]; [18] -7% | [4]; at 50.0 µM 69% | [5]; at 1.2 µM -7% | [5]; at 3.7 µM -7% | [5]; [17] -7% | [5]; at 11.0 µM 4% | [5]; [18] -18% | [5]; at 50.0 µM 27.3% | [6]; at 1.2 µM -5% | [6]; at 3.7 µM -4% | [6]; at 11.0 µM 28% | [7]; [17] -2% | [8]; at 1.2 µM -11% | [8]; at 3.7 µM -16% | [8]; at 11.0 µM -15% | [8]; at 33.0 µM 2% | [8]; at 100.0 µM 55% | [9]; [17] -14% | [9]; [18] 22% | [9]; at 50.0 µM 6.65% | [10]; at 1.2 µM -6% | [10]; at 3.7 µM -8% | [10]; [17] -4% | [10]; at 11.0 µM 6% | [10]; [18] 3% | [11]; at 1.2 µM -6% | [11]; at 3.7 µM -5% | [11]; at 11.0 µM 50% | [11]; at 33.0 µM 61% | [11]; at 100.0 µM 51% | [12]; at 1.2 µM -8% | [12]; at 3.7 µM 0% | [12]; at 11.0 µM 45% | [12]; at 33.0 µM 67% | [12]; at 100.0 µM 68% | [13]; at 1.2 µM -3% | [13]; at 3.7 µM 11% | [13]; at 11.0 µM 67% | [13]; at 100.0 µM 68% | [14]; [17] -3% | [14]; [18] 37% | [15]; at 1.2 µM 2% | [15]; at 3.7 µM 20%
active: [4]; at 100.0 µM 70% | [5]; at 33.0 µM 82% | [5]; at 100.0 µM 82% | [6]; at 33.0 µM 83% | [6]; at 100.0 µM 80% | [7]; [18] 76% | [7]; at 50.0 µM 91.4% | [10]; at 33.0 µM 83% | [10]; at 50.0 µM 70% | [10]; at 100.0 µM 79% | [13]; at 33.0 µM 77% | [14]; at 50.0 µM 72% | [15]; at 11.0 µM 75% | [15]; at 33.0 µM 84% | [15]; at 100.0 µM 75%

CCOC(=O)C1=C(C)NC(C)=C(C(=O)OCC)C1c1cccc([N+](=O)[O-])c1
active: [16]; at 100.0 µM 73% | [1]; at 100.0 µM 88% | [4]; [18] 80% | [4]; at 50.0 µM 90.8% | [4]; at 100.0 µM 88% | [5]; [18] 76% | [5]; at 100.0 µM 83% | [6]; at 100.0 µM 88% | [8]; at 100.0 µM 87% | [10]; at 100.0 µM 73% | [11]; at 100.0 µM 92% | [12]; at 100.0 µM 86% | [13]; at 100.0 µM 86% | [14]; [18] 75% | [14]; at 50.0 µM 90.7% | [15]; at 100.0 µM 83%
inactive: [16]; at 1.2 µM -90% | [16]; at 3.7 µM -81% | [16]; at 11.0 µM -35% | [16]; at 33.0 µM 17% | [1]; at 1.2 µM -53% | [1]; at 3.7 µM -41% | [1]; at 11.0 µM -22% | [1]; at 33.0 µM 37% | [2]; at 1.2 µM -54% | [2]; at 3.7 µM -78% | [2]; at 11.0 µM -91% | [2]; at 33.0 µM -93% | [2]; at 100.0 µM -103% | [4]; at 1.2 µM -39% | [4]; at 3.7 µM 0% | [4]; [17] 34% | [4]; at 11.0 µM 31% | [4]; at 33.0 µM 65% | [5]; at 1.2 µM -36% | [5]; at 3.7 µM -16% | [5]; [17] 35% | [5]; at 11.0 µM -10% | [5]; at 33.0 µM 30% | [5]; at 50.0 µM 37.1% | [6]; at 1.2 µM -39% | [6]; at 3.7 µM -32% | [6]; at 11.0 µM -17% | [6]; at 33.0 µM 25% | [7]; [17] -15% | [7]; [18] 22% | [8]; at 1.2 µM -31% | [8]; at 3.7 µM -34% | [8]; at 11.0 µM -23% | [8]; at 33.0 µM 31% | [9]; [17] 45% | [9]; [18] 54% | [10]; at 1.2 µM -21% | [10]; at 3.7 µM -5% | [10]; [17] 29% | [10]; at 11.0 µM 4% | [10]; at 33.0 µM 22% | [10]; [18] 40% | [11]; at 1.2 µM -43% | [11]; at 3.7 µM -44% | [11]; at 11.0 µM -13% | [11]; at 33.0 µM 45% | [12]; at 1.2 µM -74% | [12]; at 3.7 µM -39% | [12]; at 11.0 µM -29% | [12]; at 33.0 µM 51% | [13]; at 1.2 µM -18% | [13]; at 3.7 µM -14% | [13]; at 11.0 µM 13% | [13]; at 33.0 µM 60% | [14]; [17] 30% | [15]; at 1.2 µM 5% | [15]; at 3.7 µM 32% | [15]; at 11.0 µM 33% | [15]; at 33.0 µM 60%
